# In PubChem BioAssay (Tox21):
# Values without a mark were called inactive. Active and inactive are the calls of the source. The call rests on the fitted dose curve; in most records, active means well fitted curve in the direction sought with a large enough effect in the repeat runs; inconclusive means weak or mixed curves; inactive means flat fitted curve, though single readings scatter.
# Test: qHTS assay to test for compound auto fluorescence at 460 nm (blue) in HepG2 cells (AID 720687)
# Settings: autofluorescence 405/460 nm, 1 h; series mostly up to 91.3 µM
# Text: U.S. Tox21 Program National Center for Advancing Translational Sciences [NCATS] NIH Chemical Genomics Center [NCGC] U.S. Environmental Protection Agency [EPA] National Institutes of Environmental Health Sciences [NIEHS] National Toxicology Program [NTP] U.S. Food and Drug Administration [FDA] Tox21 Assay Overview: Compound auto fluorescence often interferes with screening of the compound library against various biological targets and signaling pathways. Some of these compounds may have fluorophoric properties. Such properties may interfere with the assay outputs resulting in false positives and/or negatives. To decrease such complications and ensure the compound activities are relevant in terms of biological response, the Tox21 10K compound library was screened for auto fluorescence. From the fluorophores used as reporter signals in our screening assays, the auto fluorescence equivalencies of compounds against three fluorophores have been evaluated: Triamterene, Fluorescein and Rose Bengal sodium for blue, green and red fluorescence, respectively. The fluorescence intensities were measured using Excitation/Emission wavelengths at 405/460nm, 485/535nm and 540/590nm for blue, green and red labels, respectively. This assay includes the blue fluorescence data.
# Tox21 Assay Protocol Summary: 2,000 HepG2 cells in 5 uL of culture medium (MEM containing 10% FBS) per well were dispensed into black wall/clear bottom 1536-well plates using a Multidrop Combi Dispenser (ThermoFisher Scientific, Waltham, MA). The assay plates were incubated overnight at 37 C to allow cell attachment to the well bottom, followed by the transfer of 23 nL compound or DMSO vehicle by a pintool work station (Kalypsys , San Diego, CA). After the assay plates were incubated for 1 hr at 37 C and 5% CO2, fluorescence intensities in the assay plates were measured by an Envision (PerkinElmer, Shelton, CT) plate reader using three labels for measuring blue, green and red fluorescence at […] 460, 535 and 590 nm respectively.
# On the % scale 0 is the no-effect control and ±100 the full control effect.
SMILES,outcome,"fluorescence, % of fluorescent control"
O=C(Nc1ccccc1)c1cc([N+](=O)[O-])ccc1Cl,inactive,
COC(=O)Cc1cccc2ccccc12,inactive,
Cc1ccc2c(Cl)cc(Cl)c(O)c2n1,inactive,
CCC1=C(C)CN(C(=O)NCCc2ccc(S(=O)(=O)NC(=O)NC3CCC(C)CC3)cc2)C1=O (stereo not given),inactive,
O=C(O)CNc1ccccc1,inactive,
Cc1cc(C)c(C)c(O)c1,inactive,
CC(O)C(C)O (stereo not given),inactive,
Cc1cc(C)n(CO)n1,inactive,
CCCCCO,inactive,
CCCCCCCCCCCCCCCCN,inactive,
CO[C@@H]1COCC[C@@H]1N[C@@H]1CC[C@@](C(=O)N2CCc3ncc(C(F)(F)F)cc3C2)(C(C)C)C1,inactive,
Oc1ccc(Oc2ccccc2)cc1,inactive,
CC(C)(C)N,inactive,
CC(C)(Cc1c[nH]c2ccccc12)NCC(O)COc1ccccc1C#N (stereo not given),inactive,
Nc1ncnc2c1ncn2[C@@H]1O[C@H](CO)[C@@H](O)[C@H]1O,inactive,
C=CC(O)CCCCC (stereo not given),inactive,
CC1(C)C(=O)NC(=O)N1CO,inactive,
CCCCCCCCOCCCN,inactive,
FC(F)(Cl)C(F)(Cl)Cl,inactive,
CCCCCCCCCCCCCCCCCCCl,,-0.0032% [at 3.72 µM]

SMILES,outcome,"fluorescence, % of fluorescent control"
CCC(C)CCCC(C)(C)O (stereo not given),inactive,
Nc1ccc(C(=O)Oc2ccccc2)c(O)c1,inactive,
Nc1ccc(F)cc1F,inactive,
CCCC(=O)OCc1ccccc1,inactive,
CC1(C)CC(O)CC(C)(C)N1[O],inactive,
CCCCCCCCCCCCSC#N,inactive,
O=P(c1ccccc1)(c1ccccc1)c1ccccc1,inactive,
O=C(O)c1ccncc1,inactive,
CC(C)C[C@H](NC(=O)[C@H](Cc1ccccc1)NC(=O)c1cnccn1)B(O)O,inactive,
CCOC(OCC)OCC,inactive,
COc1ccc(C(=O)c2ccc(C)cc2)c(O)c1,inactive,
O=C(O)c1ccccc1-n1cc(C(=O)O)c(=O)c2cc(Nc3c(F)cc(F)cc3Cl)c(Cl)cc21,inactive,
O=C(Cl)c1ccc(F)c(Cl)c1,inactive,
O=C(O)CCc1nc2ccccc2[nH]1,inactive,
CC(=O)OCC(=O)[C@@]1(O)CC[C@H]2[C@@H]3CCC4=CC(=O)C=C[C@]4(C)[C@@]3(F)[C@@H](O)C[C@@]21C,,-0.158% [at 18.6 µM]
O=C(Nc1ccc2c(c1)Cc1ccccc1-2)C(F)(F)F,inactive,
COc1cc(C)c(Cc2cnc(N)nc2N)cc1OC,inactive,
Nc1ccccc1Nc1ccccc1,inactive,
CCCc1nc(C)c2c(=O)[nH]c(-c3cc(S(=O)(=O)N4CCN(CC)CC4)ccc3OCC)nn12,inactive,
Cc1ccc(NC(=O)c2ccc(CN3CCN(C)CC3)cc2)cc1Nc1nccc(-c2cccnc2)n1,inactive,
